The source of these data is ChEMBL document CHEMBL4513216, “Probing the Open Global Health Chemical Diversity Library for Multistage-Active Starting Points for Next-Generation Antimalarials” (ACS Infect Dis, 2020).

The whole screen tested about 69,000 compounds, of which about 8,600 (12%) showed an effect of 50% or more. Many of the other results were omitted from the sample, so strong results are more common in it than they were.

This experiment has as its system Plasmodium berghei. Kind of experiment: Screen against P. berghei liver stage (PbLuc), transformed with Luciferase, at 10uM. The note with it: tested at 10 uM. The experiment is classed as functional, HepG2.
`CC(C)Oc1ncccc1CNC(=O)NC(C)c1cccs1` (stereo unspecified): the INHIBITION is listed as 43.6%. Next, `O=c1cc(CN(Cc2ccco2)C2CC2)nc2ccc(Br)cn12`: 9.65%; `CN(Cc1noc(C2CC2)n1)C1CCN(Cc2cccc(F)c2F)C1` (stereo unspecified): -31.96%. Next, `Cc1c(S(=O)(=O)N2CCCC2c2nnc(-c3ccsc3)o2)cnn1C` (stereo unspecified): 0.4%. With `COc1nn(C)cc1C(=O)N1CCC(C)CC1`, the INHIBITION is recorded as 49.9%. Turning to `Cc1cc(C(=O)NC(C)c2nnn[nH]2)c2ccc(C)c(C)c2n1` (stereo unspecified), the INHIBITION is -11.6%. Next, `Oc1cc(C2CCCCN2Cc2cccs2)nc(-c2ccccn2)n1` (stereo unspecified): 86.3%; `CCOC(=O)C1CC2(CCCCC2)N2CCC(=O)N12` (stereo unspecified): 54%; `COc1c(C)cnc(CN2CCC(N(C)C(=O)C3CC3)CC2)c1C`: -2.19%.

As to `N#CCCN(CC1CC1)Cn1cc(Cl)cn1`, the INHIBITION is given as 13.3%. Next, `Cc1cccc2c1N(C)C(=O)C21CC(=O)Nc2c1cnn2C(C)(C)C` (stereo unspecified): -23.9%; `Cc1cc(C)n(CC(C)Nc2nc(C)nc3c2CCNC3)n1` (stereo unspecified): -9.18%; `Cc1ccc(N2CC3(COCCN(Cc4cccnc4)C3)OCC2=O)s1` (stereo unspecified): 39.2%. Next, `CN(C)C(=O)CN1CCc2onc(-c3ccccc3F)c2C1`: -17.8%; `CCCc1cc(C(=O)N(C)Cc2cccc3ncccc23)n(C)n1`: 46.8%.

In the case of `O=C(NC1CCCCC1)N1CCc2onc(COc3cccnc3)c2C1`, the INHIBITION was 40.4%. Next, `CN(C)Cc1nc2c(o1)CN(C(=O)NCc1cccc(F)c1)C2`: 13.7%; `O=c1occ(CN2CCSCC2)c(O)c1CN1CCCC1`: 4.93%. Next, `CCn1ccnc1CN1CCN(CC(O)c2ccco2)CC1` (stereo unspecified): 10.55%; `CNc1cnc(CC2COCCN(Cc3cccc(C)n3)C2)cn1` (stereo unspecified): 3.48%. `O=c1ccc2c(n1Cc1cccnc1)CCN(CC1CCOC1)CC2` (stereo unspecified): the INHIBITION is given as -5.63%. Next, `Cn1cnc2c1C(C(=O)N1CCOCC1)N(C(=O)c1ccccc1)CC2` (stereo unspecified): -31.6%. Next, `CC(C)N1CC[C@@H]2OC[C@H](C(=O)Nc3cccnc3)C[C@@H]2C1`: -25.1%. With `CC(C)NC(=O)N1CCC2(CCC(=O)N2CCN2CCCC2)CC1`, the INHIBITION was found to be 5.04%.

On to `COC(=O)N1CCCC(C(=O)NCCc2c[nH]c3cc(C)ccc23)C1` (stereo unspecified), for which the INHIBITION turned out to be 47.9%. Next, `CN1CCCN(Cn2nc(-c3ccccc3F)ccc2=O)CC1`: 18.2%; `Cc1nsc(NC(=O)N2CCc3sccc3C2)n1`: 24.1%; `CNc1cncc(C2CCCN2C(=O)c2ccc3oc(C)cc3c2)n1` (stereo unspecified): 6.81%.

For the molecule `COc1cc(F)ccc1-c1cc(CO)ccn1`, the INHIBITION was 37.7%. Next, `c1cnc(N2CC3(CCN(Cc4ccncc4)C3)C2)nc1`: 11.3%; `c1cnc2c(c1)cc(C1CCOCC1)n2CCN1CCOCC1`: 32.4%; `CN(C)CC1(O)CCCN(C(=O)Cn2ccc3ccccc32)CC1` (stereo unspecified): 89.9%.

Take `Cc1cc(C(=O)NS(=O)(=O)Cc2ccon2)c(C)o1`: the INHIBITION is given as 44.2%.

Consider `COCCNC(=O)CCNc1cc(C)nc(-c2ccncc2)n1`, for which the INHIBITION is listed as 24%. Next, `CC(C)c1nc(COc2cccc3c2NC(=O)CO3)cs1`: 79.1%. Turning to `c1ccc2oc(CCCN3CCCCC3Cn3cncn3)nc2c1` (stereo unspecified), the INHIBITION turned out to be -41.1%. Consider `O=C(NC(Cc1ccsc1)c1nccs1)C1CC1` (stereo unspecified), for which the INHIBITION is 12.3%. Next, `CC(C)=CCN1CC2(CCN(C(=O)CCn3ccnc3C)CC2)CC1=O`: 27.7%.

Consider `CCC(Nc1cccc(OC)c1)C(=O)NCc1ccc2c(c1)OCO2` (stereo unspecified), for which the INHIBITION is 36.4%.

In the case of `O=C(CCn1ncc2c(Cl)cccc21)NCCCn1cccn1`, the INHIBITION is -2.28%. Regarding `CCOCC(O)CN1CCN(C(=O)c2cccc(CC#N)c2)CC1` (stereo unspecified), the INHIBITION is 9.54%. On to `COc1ccc2cc(CNc3c(C)nn(C(C)C)c3C)ccc2c1`, for which the INHIBITION turned out to be 62.8%. Next, `Cc1cnn(CC2CCCCN2C(=O)c2cccnc2N(C)C)c1` (stereo unspecified): 15.5%.

With `FC1(F)CCN(Cc2cccnc2)CC12CCN(c1ccccn1)C2` (stereo unspecified), the INHIBITION was 68.2%. Next, `CCNc1cc2c(nn1)CCN(C(=O)c1ccc(-n3cnnc3)cc1)C2`: 19.6475%; `Cc1cc(NC2CCc3nc(C(C)C)nn3C2)n2ncnc2n1` (stereo unspecified): 49.1%; `COc1c(C2CCCN2C(=O)c2ccc3[nH]cnc3c2)c(C)nn1C` (stereo unspecified): -2.19%. Regarding `O=C1NCc2ccccc2CC12CCN(Cc1c(F)cccc1Cl)C2` (stereo unspecified), the INHIBITION is -9.73%. Next, `Cn1cnc(S(=O)(=O)N2CCCc3c(F)cc(F)cc32)c1Cl`: 30.3%; `Cc1cnn(CC(C)NCc2ccc(OCc3cscn3)cc2)c1` (stereo unspecified): -11.4%. Regarding `Cc1cccc(SC2CCN(C(=O)CCCn3cnnn3)CC2)c1`, the INHIBITION amounted to 43.8%. Next, `OCCC1CN(c2ncnc3[nH]cnc23)CCN1Cc1ccccc1` (stereo unspecified): 62.4%. Next, `CCN1CCC(CC(=O)NCCc2nc(C)cc(C)n2)CC1`: -26.1%; `CC(C)C(=O)NCc1ccc(N2CCCC2)nc1`: -24.2%; `CC(C)c1cc(C(=O)N2CCCN(Cc3ccccc3)CC2)n[nH]1`: 48.4%. Next, `CCc1ccccc1OC1CN(C(=O)c2ccnc(OC)c2)C1`: 61.1%. Take `O=C(NC1CCN(CC2CC2)C1)N1CCC(OC2CCCCC2)CC1` (stereo unspecified): the INHIBITION is given as 74%. With `COCCNc1ncc(-c2cccc(OC)c2)c(-c2nccn2C)n1`, the INHIBITION is reported as 3.48%. Next, `Cc1cc(C)n(-c2ccc(CNCc3ccc(OC(C)C)cc3)cn2)n1`: 53.5%; `CCc1ccsc1C(=O)N1CCN(CC(N)=O)CC1`: -53.5%.

In the case of `CC1CN(Cc2nnsc2Cl)CCN1c1nccs1` (stereo unspecified), the INHIBITION was found to be 20.2%.

Regarding `CSCC(CCO)NC(=O)c1cccc(Cl)c1F` (stereo unspecified), the INHIBITION came to 36.4%. Consider `COc1ccc(C(=O)N(C)Cc2cccc(C#N)c2)c(OC)c1OC`, for which the INHIBITION was 50.1%. Next, `O=C(c1n[nH]cc1Br)N1CCOCC1`: 33.3%; `COc1c(C)cnc(CSc2nnc(N3CCCC3)s2)c1C`: 32.9%. Next, `COCCO[C@H]1CCN(c2cc(OC)ncn2)[C@H]1Cc1cnn(C)c1`: 76.2%; `CN(C)C(=O)c1ccc2ccc(N3CCN(CC4CC4)CC3)n2c1`: 38.3%; `COC(=O)c1cccc2nc([C@H]3CCN(Cc4ccccc4F)C3)oc12`: -61.5%. Next, `CC(=O)NCCc1cc(N2CCN(C(C)=O)CC2)nc(C2CC2)n1`: 43.8%; `CC(C)CN1CCS(=O)(=O)[C@@H]2CCN(S(=O)(=O)C3CC3)CC[C@@H]21`: 12.1%. Consider `Cc1ccc2nccc(C(=O)N3CCOC(CCN(C)C)C3)c2c1` (stereo unspecified), for which the INHIBITION was found to be 43.9%. Next, `CCC(=O)N1CCN(Cc2cnc(C)nc2)[C@H]2CS(=O)(=O)C[C@H]21`: 53.1%. Next, `Cc1nc(CCCNC(=O)C2CC(=O)N(C3CC3)C2)sc1C` (stereo unspecified): 56.8%. For `Cn1cc(C(=O)NC[C@@H]2OC[C@H]3CN(S(C)(=O)=O)CC[C@H]32)cn1`, the INHIBITION was 18.5%. Next, `COCCN1CCN(CC(C)(O)c2cccc(C(F)(F)F)c2)CC1` (stereo unspecified): 37.3%; `Cc1c[nH]nc1C1CCN(c2cnccn2)C1` (stereo unspecified): 9.745%. Next, `Cc1nn2cc(CCNC(=O)c3cc(C(C)C)no3)nc2s1`: -97.2%; `COc1cccc(OCC2CCCN(C(=O)CCCn3cccn3)C2)c1` (stereo unspecified): 16.9%.

On to `CC(NCc1ccc(OCC(N)=O)cc1)c1ccc(Cl)cc1` (stereo unspecified), for which the INHIBITION was found to be 43.3%. As for `CC(C)CS(=O)(=O)N1C[C@@H]2C[C@H](C(=O)N(C)C)[C@H](C1)O2`, the INHIBITION was 37.5%. Consider `CCc1noc(CN(CC)C(=O)C2CC(=O)N(Cc3ccncc3)C2)n1` (stereo unspecified), for which the INHIBITION is 53.2%. With `CC(C)N1CCC(CC(=O)N2CCN(Cc3nccn3C)CC2)CC1`, the INHIBITION is 58.5%. In the case of `Cc1cc(F)ccc1S(=O)(=O)NCC(O)c1cccn1C` (stereo unspecified), the INHIBITION was determined as -1.99%.

`COCCN1C=NC2(CCC(C(=O)Nc3ccc(C)cc3)CC2)C1=O` (stereo unspecified): the INHIBITION was determined as 63.5%. Next, `Cn1ncc2c1CCCC2NCc1cnc(-c2ccccc2)nc1` (stereo unspecified): 33%. Next, `O=C(NCCc1ccncc1)c1cccc(S(=O)(=O)N[C@@H]2CCNC2)c1`: -16.1%; `O=C(CCC(=O)N1CCc2[nH]c3ccccc3c2C1)NCc1ccco1`: 1.41%. Next, `Cc1nc(NC(=O)CN2CCOC(Cn3cccn3)C2)sc1C` (stereo unspecified): 60.4%; `O=C1[C@H]2CN(Cc3ccc(F)cc3)C[C@H]2CN1CCN1CCCC1`: 3.81%. Take `CN(C)c1ccc(CNc2cncc(-n3cccn3)n2)cc1`: the INHIBITION amounted to 49.6%. Next, `NC(=O)CC1CCN(Cc2ccccc2OCC(F)(F)F)CC1`: 16.1%. Next, `C=Cc1ccc(CN2C(=O)C3(CCNCC3)Nc3ccccc32)cc1`: 87.8%; `Cc1ccc(-c2nc(C(=O)N3CCCC(C(N)=O)C3)cs2)c(C)c1` (stereo unspecified): -79.45%; `CC1(C)OC(=O)N(CCCOc2ccc(F)cc2)C1=O`: 10.7%.

As to `Cc1noc(C)c1-c1ccc(C2CCCN2CCC(N)=O)nc1` (stereo unspecified), the INHIBITION was 30.4%. Next, `COC(=O)CC1CCN(C(=O)c2ccc(-n3nnnc3C)cc2)CC1`: 27%. With `O=c1c(NCCc2ccc(O)cc2)c(NCc2ccncc2)c1=O`, the INHIBITION is listed as 32.1%. Next, `COc1ccc(NCc2nc(=O)n(CCC(C)C)[nH]2)cc1`: -27.6%; `CN(C)C(=O)N1CCn2c(Cn3cccn3)cnc2C1`: 62.5%; `CCC1=N[C@@]2(CC[C@@H]3CN(Cc4ccccc4C)C[C@@H]32)C(=O)N1C`: 46.6%. Next, `Cc1ccc(CN2CCc3ncnc(C4CC4)c3CC2)s1`: 34.8%.
